Bioassay records from PubChem BioAssay.
The list is not random: actives were taken first. Their share in the collection is about 5.2%.
Vif inh = blocks HIV Vif function. 340,000 compounds, 0.35% hits. HEK293T cells, Vif self-association by quenched fluorescence, imaging, 24 h. inhibition, % at 7.49 µM; in the data active = inhibition above about 50%, passing the limit was not always enough; inconclusive = no clear call, values can overlap the other calls; inactive = below about 31%
NR3A LBD binder = modulates the human NR3A ligand-binding domain | AID 1259313 | Tm shift relative to glycine control, % at 25 µM | 340,000 compounds, 2.5% hits | NR3A LBD differential scanning fluorimetry, Tm shift; 0% = protein alone, 100% = glycine-bound protein;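 active = melting temperature shift of at least 10% of the positive control shift, at one fixed dose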
SMARCA2 act = increases SMARCA2 function in MMTV reporter cells. activation, % at 9.1 µM. AID 652017. 370,000 compounds, 1% hits. MG213 cells, MMTV-luciferase reporter, dexamethasone, overnight; in the data active = activation above about 7.8%;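 also: 0% = vehicle wells and 100% = reference activator wells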
esBAF inh = inhibitors of esBAF chromatin remodeling in mouse ES cells. Bmi1-luciferase knock-in reporter, 24 h; 100% = twice the neutral-well signal. reporter increase, % at 12.5 µM. 350,000 compounds, 2% hits. AID 602393; in the data active = activation above about 40%; inconclusive = no clear call, values can overlap the other calls;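 also: 0% = median of the plate's neutral control wells and 100% = double that signal; a rise in the Bmi1 reporter signal indicates esBAF inhibition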
SKN-1 inh = inhibitors of C. elegans SKN-1; inhibition, % at 21.8 µM; AID 624304; 360,000 compounds, 0.49% hits; C. elegans VP596 Pgst-4::GFP/RFP ratio, acrylamide-induced, 24 h;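 active = interference check ratio from 0.5 to 1.5 plus GFP to RFP signal ratio inhibition reaching or exceeding a fixed threshold, cut at about 30% in these data, passing the limit was not always enough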
NadD block = inhibitors of Staphylococcus aureus NadD; purified NadD enzyme, colorimetric absorbance read-out; inhibition, % at 20 µM; 360,000 compounds, 0.78% hits; AID 602399; in the data active = inhibition above about 26%
* hit, by the source's call; ? = inconclusive; . = no result given; ! = not active in a repeat.

SMILES	Vif inh	NR3A LBD binder	SMARCA2 act	esBAF inh	SKN-1 inh	NadD block
CCOC(=O)CSc1nc2cc(C)ccc2cc1C#N	5	1	4	44*	-11	-6
CCOC(=O)c1ccc(NC(=O)Nc2ccccn2)cc1	13	-2	3	59*	1	-1
COC(=O)c1ccc(OCC(O)CNC2CCCC2)cc1 (stereo not given)	-2	1	2	-8	6	-7
CC(C)(C)c1ccc(C(=O)CCC(=O)NCc2ccccc2)cc1	20	0	1	-4	0	3
C[C@@H]1CCCCO[C@H](CN(C)Cc2ccc(C(=O)O)cc2)[C@H](C)CN([C@H](C)CO)C(=O)c2cc(NS(=O)(=O)c3cn(C)cn3)ccc2O1	.	.	.	4	.	.
COc1ccc(NC(=O)CCCNC(=O)c2ccc(Cl)cc2)cc1S(=O)(=O)N1CCCCC1	2	12*	-4	3	1	3
COc1ccc(N2C(=O)C(CC(=O)Nc3ccc(Cl)cc3)N(NC(=O)c3cccc(F)c3)C2=S)cc1 (stereo not given)	-9	16*	7	-4	-3	9
COC(=O)[C@@H]1[C@@H](CO)[C@@H]2Cn3c(ccc(-c4cccc(F)c4)c3=O)[C@@H]2N1S(C)(=O)=O	.	.	.	-2	.	.
Cc1ccc(/C=N/NC(=O)c2ccc(C(=O)N/N=C/c3ccc(C)s3)o2)s1	-5	28*	-4	11	-5	8
Fc1cccc(NC(=S)Nc2ccc(Br)cc2)c1	-17	27*	0	22	0	-4
Nc1c(C(=O)O)sc2nc(-c3ccccc3)cc(-c3ccccc3)c12	-2	-4	0	-5	25	25
CCOc1ccccc1C(=O)Nc1cccc(-c2ccc(N3CCOCC3)nn2)c1	12	-1	2	63*	-1	6
CCC(=O)Nc1nc2c(OC)ccc(OC)c2s1	-5	-1	-1	-4	-6	2
Cc1ccc(C2CC(=O)Oc3cc(O)ccc32)cc1 (stereo not given)	-3	-5	0	-8	35*	-2
CCCc1nnc2n1N=C(c1ccc(OC)c(OC)c1)CS2	57*	-1	5	-1	8	3
CCCNC(=O)Nc1ccc2c(c1)C(=O)N(C)C[C@@H](OC)[C@@H](C)CN(Cc1ccncc1)[C@@H](C)CO2	.	.	.	-5	.	.
C[C@H](CO)N1C[C@H](C)[C@@H](CN(C)C)Oc2ccc(NC(=O)Nc3ccc4c(c3)OCO4)cc2CC1=O	.	.	.	-3	.	.
Cn1c(NCc2ccc3occc3c2)nc2cc(-c3cccc(C(F)(F)F)c3)sc2c1=O	-10	.	-1	0	6	12
O=C(C[C@@H]1CC[C@H](NC(=O)C2CCC2)[C@@H](CO)O1)NCCCN1CCOCC1	.	.	.	-5	.	.
COCc1c(C(=O)N/N=C\c2cccs2)nnn1-c1nonc1N	3	-17	-3	-9	18	2
c1ccc(COc2cccc(-c3cc4nc(NCCN5CCOCC5)ccn4n3)c2)cc1	1	.	-3	2	13	-13
O=C(Nc1ccccc1F)NC1CCCCCCC1	0	3	6	54*	9	-1
O=C(Nc1ccccc1)c1cccc2c(-c3cccnc3)coc12	-1	.	6	55*	11	-5
C[C@H]1CN([C@@H](C)CO)C(=O)c2cc(NC(=O)Nc3cccc4ccccc34)ccc2O[C@H]1CN(C)Cc1ccc(C(=O)Nc2ccccc2N)cc1	.	.	.	-10	.	.
CCCC#Cc1cnc2c(c1)C(=O)N([C@H](C)CO)C[C@@H](C)[C@@H](CN(C)Cc1ccc(F)cc1)O2	.	.	.	-4	.	.
SMILES	Vif inh	NR3A LBD binder	SMARCA2 act	esBAF inh	SKN-1 inh	NadD block
C[C@H](CO)N1C[C@H](C)[C@H](CN(C)C)Oc2ccc(NS(=O)(=O)c3ccc(Cl)cc3)cc2CC1=O	.	.	.	3	.	.
Cc1ccc(-n2[nH]c(C)c(C=Nc3ccc4[nH]c(=O)[nH]c4c3)c2=O)cc1C	7	16*	1	22	-3	-10
Cc1ccc(S(=O)(=O)N(C)C[C@H]2OCCCC[C@H](C)Oc3ccc(NC(=O)C4CCCCC4)cc3C(=O)N([C@@H](C)CO)C[C@@H]2C)cc1	.	.	.	0	.	.
COc1ccc(-c2coc3c(C(=O)Nc4cccc(C(C)=O)c4)cccc23)c(C)c1	150*	.	-2	8	9	-4
O=C(NCCc1ccccc1)C1CCN(S(=O)(=O)c2cccs2)CC1	7	-1	-2	-3	7	-3
CC(C)CNC(=O)c1cccc(NC(=O)c2ccc(NC(=O)c3ccco3)cc2)c1	-2	23*	0	9	6	6
C=C(C)CNC(=S)Nc1nc2c(cc1C(=O)OCC)CCCC2	-2	0	0	62*	10	7
Cc1cc(Cl)ccc1OCCCC(=O)N1CCOCC1	22	2	4	59*	12	1
Oc1ccc(N=Cc2ccc(OCc3ccccc3)cc2)cc1	19	10*	3	48*	17	0
S=c1[nH]nc(Nc2ccc(Cl)cc2)s1	0	-4	3	.	15	16
Cc1cc(/C=N/NC(=O)Cn2c3ccccc3c(=O)c3ccccc32)c(C)n1-c1ccc(Cl)cc1	3	-1	-1	.	0	49*
Cc1ccc(N/N=C2\CS(=O)(=O)N(C)c3ccsc32)cc1	-5	-4	1	59*	8	-7
O=c1oc2cc(OCc3c(F)cccc3Cl)ccc2cc1-c1ccccn1	0	-4	-4	?	-8	6
Cc1cccc(S(=O)(=O)N[C@H]2CC[C@@H](CCn3cc(-c4ccccn4)nn3)O[C@H]2CO)c1	.	.	.	0	.	.
COc1ccc(-c2n[nH]c(C(F)(F)F)c2-c2cc3ccccc3o2)c(O)c1	0	15*	-3	-6	4	-8
COc1ccc(NC(=O)COC(=O)c2ccccc2SCC(=O)N2CCCC2)cc1	-1	19*	1	.	-12	-8
COC(=O)c1sccc1-c1ccc(C(=O)Nc2ccccc2)o1	-11	-8	5	74*	13	-3
C[C@@H]1CN([C@H](C)CO)C(=O)c2cccc(NC(=O)Nc3cccc4ccccc34)c2O[C@@H]1CN(C)S(=O)(=O)c1cccs1	.	.	.	2	.	.
Nc1c(-c2ccccc2)cnn1-c1cccc([N+](=O)[O-])c1	4	2	4	?	12	-6
CCc1ccc(CCC(=O)Nc2nnc(C)s2)o1	55*	0	1	-6	5	-2
O=C(CN1C(=O)NC(Cc2ccccc2)C1=O)Nc1ccc(F)c(Cl)c1 (stereo not given)	5	29*	-1	0	-2	-3
CC(C)C1COC(c2cccc3ccccc23)=N1 (stereo not given)	0	2	5	55*	37*	-3
Cc1ccc(S(=O)(=O)N(C)C[C@@H]2Oc3ncc(Br)cc3C(=O)N([C@@H](C)CO)C[C@H]2C)cc1	.	.	.	-20	.	.
COCC(=O)N(C)C[C@@H]1Oc2ncc(C#C[C@@H](C)O)cc2C(=O)N([C@@H](C)CO)C[C@@H]1C	.	.	.	2	.	.
